Holding throughout (assay): DAPPL (digital affinity profiling via proximity ligation, sequencing); 10 mM Tris-HCl pH 7.5, 50 mM NaCl, 1 mM DTT, 4% glycerol, room temperature, 30 min; GST-TFs on glutathione beads, 16-mer random dsDNA library, 0.1% formaldehyde crosslink after washing; high values mean tight binding
For one assay, the target named is T1, FEV (Homo sapiens, UniProt Q99581 1-238).
T1 sequence: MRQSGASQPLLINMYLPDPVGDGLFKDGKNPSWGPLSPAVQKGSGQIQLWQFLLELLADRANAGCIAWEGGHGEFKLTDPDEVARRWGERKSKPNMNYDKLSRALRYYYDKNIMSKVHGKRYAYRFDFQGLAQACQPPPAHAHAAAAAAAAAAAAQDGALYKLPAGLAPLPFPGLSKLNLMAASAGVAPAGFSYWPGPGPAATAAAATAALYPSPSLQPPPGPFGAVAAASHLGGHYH
Particulars: protein: recombinant; tags: N-terminal GST; dsDNA, one strand shown. The essentials:
(§1)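 Beads coated with glutathione captured GST-fused human transcription factors that had been expressed in yeast, and the factors were then given DNA barcodes and pooled with a tag-only sample. The pools were incubated with 200 nmole of a random double-stranded 16-mer DNA library in Tris/NaCl/DTT/glycerol buffer for 30 min at room temperature, washed, crosslinked with 0.1% formaldehyde and proximity-ligated with BsaI/T4 ligase at 37 °C for 1 h. PCR amplification and Illumina NextSeq500 sequencing came last. Binding signal is each hexamer's read frequency for a factor divided by its frequency for the tag-only sample.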

The next assay concerns the target ETV5 (Homo sapiens, UniProt P41161 1-510). Particulars: protein: recombinant; tags: N-terminal GST; dsDNA, one strand shown. The essentials:
as §1

The target in the next assay is HSF1 (Homo sapiens, UniProt Q00613 1-529). To be noted: protein: recombinant; tags: N-terminal GST; chain copies: 3; dsDNA, one strand shown. The method, boiled down: as §1
HSF1, sequence (Q00613 whole entry): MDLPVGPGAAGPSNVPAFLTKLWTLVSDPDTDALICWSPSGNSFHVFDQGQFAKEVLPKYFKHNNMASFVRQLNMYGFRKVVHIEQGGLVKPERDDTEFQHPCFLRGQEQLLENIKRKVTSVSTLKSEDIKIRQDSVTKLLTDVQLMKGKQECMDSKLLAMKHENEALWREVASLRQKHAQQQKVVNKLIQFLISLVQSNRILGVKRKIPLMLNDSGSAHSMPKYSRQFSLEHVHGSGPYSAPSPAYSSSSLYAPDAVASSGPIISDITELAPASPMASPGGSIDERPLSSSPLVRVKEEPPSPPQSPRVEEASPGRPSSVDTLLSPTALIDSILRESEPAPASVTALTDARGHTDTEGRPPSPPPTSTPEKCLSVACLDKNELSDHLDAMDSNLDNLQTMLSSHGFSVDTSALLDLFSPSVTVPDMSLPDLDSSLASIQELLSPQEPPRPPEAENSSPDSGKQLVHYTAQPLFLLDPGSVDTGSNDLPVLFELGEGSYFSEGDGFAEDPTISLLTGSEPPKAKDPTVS
A further assay has as its target T2, SPIC (Homo sapiens, UniProt Q8N5J4 1-248).
T2 sequence: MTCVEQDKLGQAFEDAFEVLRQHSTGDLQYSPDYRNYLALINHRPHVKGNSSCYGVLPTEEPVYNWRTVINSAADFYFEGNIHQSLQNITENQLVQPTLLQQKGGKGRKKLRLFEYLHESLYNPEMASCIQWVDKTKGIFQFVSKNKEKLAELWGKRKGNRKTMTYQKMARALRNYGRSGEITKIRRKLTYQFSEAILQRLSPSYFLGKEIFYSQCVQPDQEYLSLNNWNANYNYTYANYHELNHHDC
To be noted: protein: recombinant; tags: N-terminal GST; dsDNA, one strand shown. The essentials: as §1

The target in a further assay is ELF4 (Homo sapiens, UniProt Q99607 1-663). To be noted: protein: recombinant; tags: N-terminal GST; dsDNA, one strand shown. The method, boiled down: as §1
ELF4, sequence (Q99607 whole entry): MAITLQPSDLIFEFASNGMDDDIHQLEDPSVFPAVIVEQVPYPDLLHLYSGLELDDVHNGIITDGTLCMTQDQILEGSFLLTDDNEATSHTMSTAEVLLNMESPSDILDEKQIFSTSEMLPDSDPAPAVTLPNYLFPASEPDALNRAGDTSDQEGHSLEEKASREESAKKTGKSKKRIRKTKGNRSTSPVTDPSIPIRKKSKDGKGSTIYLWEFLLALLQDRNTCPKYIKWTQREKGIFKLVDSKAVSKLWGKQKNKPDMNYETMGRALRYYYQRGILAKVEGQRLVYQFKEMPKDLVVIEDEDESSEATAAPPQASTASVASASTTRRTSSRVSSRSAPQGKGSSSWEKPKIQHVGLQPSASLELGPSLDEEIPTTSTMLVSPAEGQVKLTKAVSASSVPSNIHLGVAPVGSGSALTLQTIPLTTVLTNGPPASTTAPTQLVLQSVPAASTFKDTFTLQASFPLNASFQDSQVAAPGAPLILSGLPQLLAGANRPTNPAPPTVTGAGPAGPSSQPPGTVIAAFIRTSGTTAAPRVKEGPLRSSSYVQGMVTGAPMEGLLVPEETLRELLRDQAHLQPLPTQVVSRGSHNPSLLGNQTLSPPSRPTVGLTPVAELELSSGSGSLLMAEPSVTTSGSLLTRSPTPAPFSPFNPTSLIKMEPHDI
The next assay deals with T3, ELK4 (Homo sapiens, UniProt P28324-2 1-405).
T3 sequence: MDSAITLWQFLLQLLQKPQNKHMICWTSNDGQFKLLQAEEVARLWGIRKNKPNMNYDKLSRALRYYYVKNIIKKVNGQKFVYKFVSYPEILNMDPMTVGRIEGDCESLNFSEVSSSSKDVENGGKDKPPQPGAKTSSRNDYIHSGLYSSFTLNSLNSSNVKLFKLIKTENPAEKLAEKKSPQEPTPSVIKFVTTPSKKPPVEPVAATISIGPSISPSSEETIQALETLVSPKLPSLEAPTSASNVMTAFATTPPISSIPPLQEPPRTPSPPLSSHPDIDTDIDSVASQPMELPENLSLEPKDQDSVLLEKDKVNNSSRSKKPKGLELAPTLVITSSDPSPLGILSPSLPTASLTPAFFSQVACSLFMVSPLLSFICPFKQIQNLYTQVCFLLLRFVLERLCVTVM
To be noted: protein: recombinant; tags: N-terminal GST; dsDNA, one strand shown. The essentials:
as §1

The next assay addresses T4, ETV2 (Homo sapiens, UniProt O00321 1-342).
T4 sequence: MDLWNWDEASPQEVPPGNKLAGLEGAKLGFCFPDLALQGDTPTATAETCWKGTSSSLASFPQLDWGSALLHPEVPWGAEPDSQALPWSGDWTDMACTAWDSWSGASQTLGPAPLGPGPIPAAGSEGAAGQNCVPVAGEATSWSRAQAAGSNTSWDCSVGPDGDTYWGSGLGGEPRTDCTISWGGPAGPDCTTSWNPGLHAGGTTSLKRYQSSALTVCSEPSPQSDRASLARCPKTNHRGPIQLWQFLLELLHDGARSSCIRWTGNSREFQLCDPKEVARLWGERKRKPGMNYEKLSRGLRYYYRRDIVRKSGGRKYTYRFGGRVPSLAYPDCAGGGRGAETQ
To be noted: protein: recombinant; tags: N-terminal GST; dsDNA, one strand shown. The method, boiled down:
as §1

The target of a further assay is T5, ELF3 (Homo sapiens, UniProt P78545 1-371).
T5 sequence: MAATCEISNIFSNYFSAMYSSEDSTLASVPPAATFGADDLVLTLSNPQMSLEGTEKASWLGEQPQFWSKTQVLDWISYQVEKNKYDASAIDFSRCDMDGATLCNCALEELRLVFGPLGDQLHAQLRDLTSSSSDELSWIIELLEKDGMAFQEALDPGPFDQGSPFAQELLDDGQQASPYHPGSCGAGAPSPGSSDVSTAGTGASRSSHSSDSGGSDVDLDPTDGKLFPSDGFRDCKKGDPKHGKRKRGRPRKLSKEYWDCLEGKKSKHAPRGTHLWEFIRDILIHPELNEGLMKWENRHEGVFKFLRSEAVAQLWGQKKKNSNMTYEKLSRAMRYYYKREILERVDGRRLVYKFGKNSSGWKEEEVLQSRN
Particulars: protein: recombinant; tags: N-terminal GST; dsDNA, one strand shown. The method, boiled down:
as §1

A further assay concerns the target CRX (Homo sapiens, UniProt O43186 1-299). Particulars: protein: recombinant; tags: N-terminal GST; dsDNA, one strand shown. The method, boiled down:
as §1

A further assay addresses ETV1 (Homo sapiens, UniProt P50549 1-477). Particulars: protein: recombinant; tags: N-terminal GST; dsDNA, one strand shown. The method, boiled down: as §1
The next assay deals with T6, ERF (Homo sapiens, UniProt P50548 1-548).
T6 sequence: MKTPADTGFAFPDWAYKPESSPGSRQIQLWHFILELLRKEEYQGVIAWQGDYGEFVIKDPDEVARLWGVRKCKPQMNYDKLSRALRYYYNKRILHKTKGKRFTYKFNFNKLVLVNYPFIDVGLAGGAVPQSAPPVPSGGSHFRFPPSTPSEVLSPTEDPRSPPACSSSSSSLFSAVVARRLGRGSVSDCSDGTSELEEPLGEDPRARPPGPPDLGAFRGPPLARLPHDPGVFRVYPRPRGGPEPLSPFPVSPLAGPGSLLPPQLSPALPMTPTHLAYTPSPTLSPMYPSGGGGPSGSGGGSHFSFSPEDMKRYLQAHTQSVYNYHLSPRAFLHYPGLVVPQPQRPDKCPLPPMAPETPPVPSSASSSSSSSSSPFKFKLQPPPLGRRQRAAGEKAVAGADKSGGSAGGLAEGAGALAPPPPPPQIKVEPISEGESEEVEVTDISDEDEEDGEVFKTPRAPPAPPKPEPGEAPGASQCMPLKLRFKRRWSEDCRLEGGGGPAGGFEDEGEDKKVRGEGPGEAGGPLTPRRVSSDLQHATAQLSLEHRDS
To be noted: protein: recombinant; tags: N-terminal GST; dsDNA, one strand shown. The method, boiled down: as §1

Another assay addresses T7, ETV3L (Homo sapiens, UniProt Q6ZN32 1-361).
T7 sequence: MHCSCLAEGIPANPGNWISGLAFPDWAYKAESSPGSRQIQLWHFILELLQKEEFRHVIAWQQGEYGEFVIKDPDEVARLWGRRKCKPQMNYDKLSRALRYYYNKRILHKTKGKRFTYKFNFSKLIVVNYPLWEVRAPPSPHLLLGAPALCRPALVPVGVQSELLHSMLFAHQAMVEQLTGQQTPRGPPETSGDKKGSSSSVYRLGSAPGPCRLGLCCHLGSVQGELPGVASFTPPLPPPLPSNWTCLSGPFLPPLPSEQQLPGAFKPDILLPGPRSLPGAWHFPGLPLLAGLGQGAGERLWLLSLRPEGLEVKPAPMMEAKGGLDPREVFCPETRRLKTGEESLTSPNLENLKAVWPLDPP
To be noted: protein: recombinant; tags: N-terminal GST; dsDNA, one strand shown. The method, boiled down: as §1

The next assay addresses T8, ETS2 (Homo sapiens, UniProt P15036 1-469).
T8 sequence: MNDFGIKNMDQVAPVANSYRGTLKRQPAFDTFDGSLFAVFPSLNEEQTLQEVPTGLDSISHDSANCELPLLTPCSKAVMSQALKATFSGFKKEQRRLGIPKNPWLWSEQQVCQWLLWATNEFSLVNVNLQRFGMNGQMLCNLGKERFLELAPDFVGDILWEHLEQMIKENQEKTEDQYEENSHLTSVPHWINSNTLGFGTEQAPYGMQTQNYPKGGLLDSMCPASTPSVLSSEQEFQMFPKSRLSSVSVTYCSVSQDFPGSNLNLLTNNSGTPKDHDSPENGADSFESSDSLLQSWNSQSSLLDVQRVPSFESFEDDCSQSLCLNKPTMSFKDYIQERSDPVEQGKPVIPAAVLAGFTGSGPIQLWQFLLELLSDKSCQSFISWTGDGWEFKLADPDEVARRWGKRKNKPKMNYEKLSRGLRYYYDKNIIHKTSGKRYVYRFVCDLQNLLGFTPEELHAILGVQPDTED
To be noted: protein: recombinant; tags: N-terminal GST; dsDNA, one strand shown. The essentials: as §1

Another assay concerns the target T9, SPDEF (Homo sapiens, UniProt O95238 1-335).
T9 sequence: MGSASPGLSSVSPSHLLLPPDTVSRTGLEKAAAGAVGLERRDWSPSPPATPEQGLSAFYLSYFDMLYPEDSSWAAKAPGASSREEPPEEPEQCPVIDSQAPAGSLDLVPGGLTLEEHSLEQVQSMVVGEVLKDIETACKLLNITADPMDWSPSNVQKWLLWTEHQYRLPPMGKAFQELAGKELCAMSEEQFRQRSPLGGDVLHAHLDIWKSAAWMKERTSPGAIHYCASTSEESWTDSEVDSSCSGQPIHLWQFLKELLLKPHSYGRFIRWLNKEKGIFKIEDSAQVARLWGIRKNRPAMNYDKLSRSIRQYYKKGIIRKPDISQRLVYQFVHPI
Particulars: protein: recombinant; tags: N-terminal GST; dsDNA, one strand shown. The essentials: as §1

A further assay concerns the target T10, ETV7 (Homo sapiens, UniProt Q9Y603 1-341).
T10 sequence: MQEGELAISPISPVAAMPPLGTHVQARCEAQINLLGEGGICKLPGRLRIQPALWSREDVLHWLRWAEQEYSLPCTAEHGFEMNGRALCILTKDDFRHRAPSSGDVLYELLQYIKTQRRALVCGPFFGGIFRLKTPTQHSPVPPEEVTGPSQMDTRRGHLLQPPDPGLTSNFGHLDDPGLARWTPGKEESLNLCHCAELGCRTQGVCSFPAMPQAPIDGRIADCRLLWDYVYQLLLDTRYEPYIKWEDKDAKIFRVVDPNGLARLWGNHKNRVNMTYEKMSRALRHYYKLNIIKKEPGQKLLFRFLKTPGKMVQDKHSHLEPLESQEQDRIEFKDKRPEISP
Particulars: protein: recombinant; tags: N-terminal GST; dsDNA, one strand shown. The essentials: as §1

Another assay addresses T11, ELF5 (Homo sapiens, UniProt Q9UKW6-2 1-255).
T11 sequence: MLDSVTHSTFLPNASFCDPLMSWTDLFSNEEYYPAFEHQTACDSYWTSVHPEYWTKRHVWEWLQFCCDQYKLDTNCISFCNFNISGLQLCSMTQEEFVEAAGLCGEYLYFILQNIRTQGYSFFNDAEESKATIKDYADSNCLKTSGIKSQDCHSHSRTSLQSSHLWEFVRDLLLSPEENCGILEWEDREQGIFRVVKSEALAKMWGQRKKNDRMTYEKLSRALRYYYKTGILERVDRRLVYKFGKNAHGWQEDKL
Particulars: protein: recombinant; tags: N-terminal GST; dsDNA, one strand shown. The essentials:
as §1

The next assay deals with T12, ETV3 (Homo sapiens, UniProt P41162-2 1-143).
T12 sequence: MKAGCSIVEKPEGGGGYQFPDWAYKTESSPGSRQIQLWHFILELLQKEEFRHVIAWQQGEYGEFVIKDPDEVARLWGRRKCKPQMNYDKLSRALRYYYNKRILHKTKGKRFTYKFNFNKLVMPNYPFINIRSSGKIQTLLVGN
To be noted: protein: recombinant; tags: N-terminal GST; dsDNA, one strand shown. The method, boiled down: as §1

A further assay has as its target ETV6 (Homo sapiens, UniProt P41212 1-452). To be noted: protein: recombinant; tags: N-terminal GST; dsDNA, one strand shown. The essentials:
as §1

ETV6, sequence (P41212 whole entry): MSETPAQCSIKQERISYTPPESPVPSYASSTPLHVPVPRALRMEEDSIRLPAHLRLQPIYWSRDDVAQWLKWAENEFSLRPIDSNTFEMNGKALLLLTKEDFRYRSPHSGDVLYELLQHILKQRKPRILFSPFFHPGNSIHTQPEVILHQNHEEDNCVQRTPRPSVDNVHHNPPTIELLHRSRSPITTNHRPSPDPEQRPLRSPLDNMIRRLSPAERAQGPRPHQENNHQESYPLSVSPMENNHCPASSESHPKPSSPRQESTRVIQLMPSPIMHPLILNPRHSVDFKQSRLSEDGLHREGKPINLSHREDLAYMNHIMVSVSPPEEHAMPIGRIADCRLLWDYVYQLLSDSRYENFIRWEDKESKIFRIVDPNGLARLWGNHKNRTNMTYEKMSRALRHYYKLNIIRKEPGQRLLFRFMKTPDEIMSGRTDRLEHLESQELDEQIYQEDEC
CRX, sequence (O43186 whole entry): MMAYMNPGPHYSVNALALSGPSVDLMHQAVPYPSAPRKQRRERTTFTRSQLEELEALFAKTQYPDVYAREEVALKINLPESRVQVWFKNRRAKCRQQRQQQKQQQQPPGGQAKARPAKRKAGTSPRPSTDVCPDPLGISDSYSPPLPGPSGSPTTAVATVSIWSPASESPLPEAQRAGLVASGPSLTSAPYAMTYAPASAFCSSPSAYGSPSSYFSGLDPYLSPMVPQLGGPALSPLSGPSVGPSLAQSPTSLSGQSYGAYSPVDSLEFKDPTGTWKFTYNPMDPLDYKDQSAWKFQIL
ETV1, sequence (P50549 whole entry): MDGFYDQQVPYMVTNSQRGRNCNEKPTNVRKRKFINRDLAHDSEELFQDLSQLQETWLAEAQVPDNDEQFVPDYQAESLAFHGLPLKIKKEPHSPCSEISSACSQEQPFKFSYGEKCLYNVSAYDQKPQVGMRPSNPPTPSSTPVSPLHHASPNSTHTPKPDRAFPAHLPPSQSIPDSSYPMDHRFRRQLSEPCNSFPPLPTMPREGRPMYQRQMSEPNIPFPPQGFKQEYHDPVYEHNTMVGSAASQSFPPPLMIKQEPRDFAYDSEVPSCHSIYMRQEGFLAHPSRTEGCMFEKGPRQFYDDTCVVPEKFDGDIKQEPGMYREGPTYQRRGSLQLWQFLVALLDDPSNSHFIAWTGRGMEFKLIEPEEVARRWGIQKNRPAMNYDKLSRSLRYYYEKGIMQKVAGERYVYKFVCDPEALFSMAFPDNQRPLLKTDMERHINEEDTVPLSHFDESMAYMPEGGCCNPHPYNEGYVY
ETV5, sequence (P41161 whole entry): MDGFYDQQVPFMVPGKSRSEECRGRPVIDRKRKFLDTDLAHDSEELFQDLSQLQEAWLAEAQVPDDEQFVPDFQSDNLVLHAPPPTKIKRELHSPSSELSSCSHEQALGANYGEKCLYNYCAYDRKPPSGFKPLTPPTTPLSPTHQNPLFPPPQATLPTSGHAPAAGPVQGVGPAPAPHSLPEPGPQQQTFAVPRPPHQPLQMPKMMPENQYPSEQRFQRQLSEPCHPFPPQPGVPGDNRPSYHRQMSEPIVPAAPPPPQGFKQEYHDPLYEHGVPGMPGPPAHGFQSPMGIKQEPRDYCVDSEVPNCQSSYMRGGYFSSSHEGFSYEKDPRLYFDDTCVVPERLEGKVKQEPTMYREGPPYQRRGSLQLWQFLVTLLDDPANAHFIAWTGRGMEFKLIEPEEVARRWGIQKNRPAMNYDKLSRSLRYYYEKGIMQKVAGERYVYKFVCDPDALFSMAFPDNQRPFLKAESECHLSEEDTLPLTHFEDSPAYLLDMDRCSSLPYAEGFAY

Turning to TCTATT, the binding signal with FEV is 1.22 fold enrichment (6-mer frequency, TF over GST control); with ETV5, 1.3 fold enrichment (6-mer frequency, TF over GST control); with HSF1, 1.43 fold enrichment (6-mer frequency, TF over GST control); with SPIC it was 1.57 fold enrichment (6-mer frequency, TF over GST control); with ELF4 it was 1.27 fold enrichment (6-mer frequency, TF over GST control); with ELK4 it was 1.25 fold enrichment (6-mer frequency, TF over GST control). Also, the binding signal is 1.16 fold enrichment (6-mer frequency, TF over GST control) in the assay with ETV2; 1.35 fold enrichment (6-mer frequency, TF over GST control) with ELF3; 1.37 fold enrichment (6-mer frequency, TF over GST control) with CRX; 1.25 fold enrichment (6-mer frequency, TF over GST control) with ETV1; 1.26 fold enrichment (6-mer frequency, TF over GST control) in the assay with ERF; 1.28 fold enrichment (6-mer frequency, TF over GST control) with ETV3L. The binding signal was 1.23 fold enrichment (6-mer frequency, TF over GST control) in the assay with ETS2; 1.37 fold enrichment (6-mer frequency, TF over GST control) in the assay with SPDEF; 1.11 fold enrichment (6-mer frequency, TF over GST control) in the assay with ETV7; 1.18 fold enrichment (6-mer frequency, TF over GST control) in the assay with ELF5; 1.25 fold enrichment (6-mer frequency, TF over GST control) with ETV3; 1.29 fold enrichment (6-mer frequency, TF over GST control) in the assay with ETV6.

These data come from PMC7862700, “An all-to-all approach to the identification of sequence-specific readers for epigenetic DNA modifications on cytosine”.
